# Bioassay records: PubChem BioAssay, National Center for Advancing Translational Sciences (NCATS)
# JMJD2A Tudor: blocks the human JMJD2A Tudor domain. O75164. AlphaScreen JMJD2A-Tudor / H3K4me3 peptide binding. Potency, µM (titrated, usually from 114 µM), without a hit: top-dose activity change, negative = inhibition, most hits filed as inhibitors. hit rate 4.4% among 390,000; further: on the % scale 0 is the no-effect control and ±100 the full control effect; nearly all actives have a fitted effect of over 50% in size
# BAZ2B inh: inhibitors of human BAZ2B bromodomain. Q9UIF8. AlphaScreen BAZ2B-H3K14Ac peptide displacement. Potency, µM (titrated, usually from 114 µM), for inactives: at the top dose activity change, negative = inhibition, most hits filed as inhibitors. hit rate 4.4% among 360,000. AID 504333; further: on the % scale 0 is the no-effect control and ±100 the full control effect; nearly all actives have a fitted effect of over 60% in size
#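 Inhibition is scored as reduced AlphaScreen emission. The BAZ2B/b-H3(5-23)K14Ac complex (50 nM each) in PBS pH 7.4, 0.01% Tween-20 meets compound (up to 110 uM) for 30 min at RT before bead addition.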
# L3MBTL1 block: L3MBTL1 (human) inhibition. Potency, µM (top dose mostly 57.1 µM), inactives show at the top dose activity, negative = inhibition, usual class: inhibitors. Q9Y468. hit rate 0.66% among 230,000. AlphaScreen L3MBTL1–H3K9me1 peptide binding; further: on the % scale 0 is the no-effect control and ±100 the full control effect; nearly all actives have a fitted effect of over 60% in size
#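 AlphaScreen assay: L3MBTL1 (50 nM final) was preincubated 30 min at room temperature with biotinylated H3(1-15)K9me1 peptide (75 nM final), then 30 min with library compounds; streptavidin donor and nickel chelate acceptor beads (10 ug/mL final) added, 30 min dark.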
# Sfp PPTase inh: inhibitors of Bacillus subtilis Sfp phosphopantetheinyl transferase. Q9F4F7. Biochemical Sfp PPTase activity, qHTS. Potency, µM, without a hit: largest response in the series, negative = inhibition, usual class: inhibitors. hit rate 3.5% among 310,000. AID 1490;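 further: the enzyme is Sfp with the accession as filed and its product quenches rhodamine fluorescence; 0% = enzyme reaction without inhibitor and -100% = no enzyme wells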
#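 With Hepes-Na pH 7.6 buffer containing 10 mM MgCl2, Sfp (15 nM) modified BHQ-2-YbbR (12.5 uM) using rhodamine-CoA (5 uM). Two reads 30 minutes apart at 525/598 nm yielded each well's rate.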
# G9a inh: G9a (human) methyltransferase inhibition | Potency, µM (top dose mostly 102 µM), inactives show at the top dose activity, negative = inhibition, actives largely listed as inhibitors | Q96KQ7 | G9a H3K9 monomethylation, AlphaScreen, 2 h | hit rate 8.8% among 350,000; further: on the % scale 0 is the no-effect control and ±100 the full control effect; nearly all actives have a fitted effect of over 75% in size
# Target sequence (Q96KQ7 913-1193 limits assumed): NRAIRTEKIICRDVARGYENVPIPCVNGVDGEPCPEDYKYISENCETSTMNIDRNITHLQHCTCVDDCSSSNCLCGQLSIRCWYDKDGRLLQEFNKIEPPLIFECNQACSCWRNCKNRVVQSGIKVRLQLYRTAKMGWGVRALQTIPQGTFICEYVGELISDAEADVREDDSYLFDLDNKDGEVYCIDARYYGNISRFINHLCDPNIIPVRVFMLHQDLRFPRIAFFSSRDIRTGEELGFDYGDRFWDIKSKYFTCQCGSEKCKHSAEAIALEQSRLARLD
#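 Step 1: enzyme (final 20 nM) with compound, 15 min RT. Step 2: substrate peptide 500 nM and SAM 20 uM, 2 h RT. Step 3: anti-H3K9me1 antibody and AlphaScreen beads, 10 min, then plate read.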
# HP1b binding inh: HP1-beta chromodomain-methylated histone interaction inhibition. hit rate 0.56% among 390,000. AlphaScreen HP1-beta / biotin-H3K9me3 peptide binding. Potency, µM (highest dose often 114 µM), without a hit: top-dose activity change, negative = inhibition, hits mostly inhibitors. AID 540317; further: nearly all actives have a fitted effect of over 70% in size
# Target sequence (P83916 whole entry, looked up): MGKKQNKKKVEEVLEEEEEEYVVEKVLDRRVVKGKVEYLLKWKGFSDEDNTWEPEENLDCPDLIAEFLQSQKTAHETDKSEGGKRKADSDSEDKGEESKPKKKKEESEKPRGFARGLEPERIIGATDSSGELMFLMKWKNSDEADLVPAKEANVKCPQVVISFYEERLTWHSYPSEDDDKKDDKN
#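 HP1-beta protein (50 nM final) preincubated 30 min at room temperature with biotinylated H3(1-18)K9me3 peptide (50 nM) in PBS pH 7.4, 0.01% Tween-20, then compound added for 30 min. AlphaScreen streptavidin donor/nickel chelate acceptor beads (10 ug/mL final), 30 min dark, luminescence read.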
# An asterisk follows results filed as active; ? = inconclusive; / = not tested or not shown; [ ] = dose if it differs, or a comment. Compounds with a hit are over-represented: about 12% of the library has one in this group of screens. The call rests on the fitted dose curve; in most records, active means well fitted curve in the direction sought with a large enough effect; inconclusive means small, poorly fitted or top-dose-only effect, or another doubt; inactive means no such curve, though single readings can be large; an effect the other way counts as inactive or inconclusive. Potency means the concentration at half of the fitted maximal effect.
SMILES,JMJD2A Tudor,BAZ2B inh,L3MBTL1 block,Sfp PPTase inh,G9a inh,HP1b binding inh
CN(C)c1cncc(C(=O)O)c1,-5%,21%,/,56µM*,54%,30%
O=C(O)C(=O)/C(=C\c1ccc(Cl)cc1)c1ccc2ccccc2n1,22µM*,?,13%,-12%,8%,38%
COC(=O)c1cc(-c2ccccc2)sc1NC(=O)CN1C(=O)c2ccccc2C1=O,?,-2%,-4%,20µM*,10µM*,?
Cc1nnsc1C(=O)Oc1ccc(Cl)cc1,-3%,7%,/,/,13µM*,3%
Cc1ccc(C)c(-c2nnc(NC(=O)COc3ccccc3)o2)c1,-29%,-6%,11%,/,-21%,26%
CCOc1ccc(CC(=O)NCCc2csc(-c3ccc(C)cc3)n2)cc1,-11%,0%,/,/,1%[59 µM],16%[57 µM]
COc1ccc(NC(=S)Nc2ccc(S(=O)(=O)N3CCOCC3)cc2)c(OC)c1,-9%,-20%,-5%,-30%,-9%[59 µM],-6%
CCOc1ccccc1-n1nnc(-c2nsc(NC(=O)c3ccc(C)cc3)n2)c1C,-23%,1%,/,/,0%[59 µM],12%
Oc1ccc(-c2csc(-c3cccnc3)n2)cc1O,7.1µM*,45µM*,/,?,/,79µM*
Nc1ccc2[nH]c(=S)[nH]c2c1,-5%,/,/,/,/,4%[57 µM]
C[N+]1(CC2COC3(CCCCC3)O2)CCCC1 (stereo not given),?,1%,-4%,-9%,14µM*,-3%
COCCNc1ccc2cc(S(=O)(=O)N3CCCCC3)ccc2n1,6%,2%,/,/,-2%[59 µM],37%
CCc1ccc(NC(=O)Nc2cn(C)c(=O)c3ccccc23)cc1,-13%,-11%,/,/,10µM*,31%
CC(=O)Nc1ccc(C2=NN(CC#N)C(=O)SC2)cc1,2%,-2%,0%,14%,48%[12.7 µM],28%
Cc1ccc(-n2nc3c(N4CCC(C(=O)NC(C)C)CC4)nnc(C)c3c2C)cc1,1%,-5%,/,/,4%[59 µM],40%
Nc1c(Cl)ncnc1N/N=C/c1ccc(O)cc1,-18%,?,/,56µM*,8%[59 µM],2%
COc1cc(NC(=O)COC(=O)C2CC(O)CN2S(=O)(=O)c2ccc(Cl)cc2)c(C)cc1[N+](=O)[O-] (stereo not given),-26%,/,/,/,/,21%
Cc1ccc(N2CCN(C(=O)c3cc4cc5ccc(C)cc5nc4s3)CC2C)cc1 (stereo not given),-8%,-19%,/,/,4%[59 µM],28%
COc1ccc(Cn2ccc3nc(C)c(C(=O)Nc4cc(OC)c(OC)c(OC)c4)cc3c2=O)cc1,-11%,-2%,/,/,26%[59 µM],93%
O=C(Cn1cnc2onc(-c3ccc(F)cc3)c2c1=O)N1CCN(c2ccccc2F)CC1,-16%,2%[57.1 µM],/,/,-4%[59 µM],21%
C=C[C@]1(C)Cc2occ(C)c2C[C@H]1C(=C)C(=O)O,/,/,/,7%,/,/
COc1ccc(NC(=O)COc2coc(CN3CCc4ccccc4C3)cc2=O)cc1,-18%,-7%,-7%,/,-5%[0.501 µM],28%
C=CCn1c(SC(C)C#N)nc2ccccc2c1=O (stereo not given),-8%[57.1 µM],/,/,/,/,23%[57 µM]
Brc1ccc(C2=CC(c3cccs3)n3ncnc3N2)cc1 (stereo not given),-22%,4%,-2%,79µM*,11%[0.501 µM],24%
CCOc1ccc(CCNc2ncnc3onc(-c4ccc(Cl)cc4)c23)cc1,24%,31%[57.1 µM],/,/,11%[59 µM],71%
SMILES,JMJD2A Tudor,BAZ2B inh,L3MBTL1 block,Sfp PPTase inh,G9a inh,HP1b binding inh
CCc1nnc2n1N=C(c1ccc(OC)cc1)CS2,-22%,-5%,3%,16%,-19%[59 µM],32%
O=C(N/N=C/c1cccc(O)c1)c1ccc(-n2cnnn2)cc1,-12%,8%,-1%,/,8%,59%
Nn1c(SCC(=O)NCCCc2ccccc2)nnc1-c1cccnc1,5%,-2%,-4%,-1%,50µM*,45%
C=CCNC(=O)/C(C#N)=C/c1c(C)nn(-c2ccccc2)c1Cl,-13%,-2%,-15%,79µM*,-26%[59 µM],46%
C/C(=N\N=C(N)N)c1ccc(Cl)c(Cl)c1,-18%,-12%,-1%,-1%,50µM*,-11%
CCCOc1ccc(N2C(=O)CC(NCc3cccnc3)C2=O)cc1 (stereo not given),-17%,1%,14%,1%,/,6%
COCCn1c(SCC(=O)Nc2ccc(C(C)=O)cc2)nnc1-c1ccco1,-6%,-1%,/,-7%,16%,35%
Cc1cccc(OCc2n[nH]c(=S)o2)c1C,-13%,56µM*,1%,-2%,20µM*,50%
CC(=O)N1c2ccccc2CC1C(=O)N1CCN(c2ccccc2F)CC1 (stereo not given),-8%,-7%,/,/,13%[59 µM],20%
O=C(c1[nH]ncc1[N+](=O)[O-])N1CCOCC1,-6%,-1%,/,-14%,55%,18%
CCCN(CCC)S(=O)(=O)c1cc(Br)cc2c1N(C(=O)CC)CC2,12%[57.1 µM],13%,-5%,-12%,50µM*,60%
COc1ccc(/C=C2/C(=O)ON=C2c2ccccc2)cc1OC,79µM*,?,-7%,35µM*,7%[0.501 µM],4%
CCN1CCN(CCOCCOc2ccccc2-c2ccccc2)CC1,/,20µM*,-2%,50µM*,7.9µM*,/
CCOc1cc(CNc2ccc(O)cc2)ccc1OCc1ccc(Cl)cc1Cl,79µM*,?,?,?,?,-38%
O=C(O)c1ccccc1NS(=O)(=O)c1cccc(-n2sc3ccccc3c2=O)c1,1.4µM*,4µM*,/,2µM*,1.3µM*,-20%
CC[C@H](C)[C@@H]1NC(=O)c2cc([N+](=O)[O-])cc(F)c2NCCCC[C@@H](C(N)=O)NC(=O)[C@H](CCCCN)NC1=O,-31%,-7%,2%,0%,?,4%
COc1cccc(N2C(=O)CC(N3CCN(c4ccc([N+](=O)[O-])cc4)CC3)C2=O)c1 (stereo not given),-24%,-11%,-3%,20%,?,10%
Cc1ccc(-n2ncc(C(=O)NCc3cccs3)c2C2CCN(C(=O)OC(C)(C)C)CC2)cc1,-32%,2%[57.1 µM],/,/,-28%[59 µM],-14%
Cc1ccc(NC(=O)/C(C#N)=C(\N)C(Cl)(Cl)Cl)nc1,-8%[57.1 µM],56µM*,/,-9%,?,16%
CCOc1nc2ccccc2cc1/C=C/C(=O)O,1%,-1%,0%,12%,50µM*,51%
O=C(NNc1c(Cl)cccc1Cl)c1sc2ccccc2c1Cl,?,/,/,/,/,33%
